Experimental data from the supplement of paper PMC11732987, “Enantioselective OTUD7B fragment discovery through chemoproteomics screening and high-throughput optimisation” (Communications Chemistry, 2025).

What was measured:
Experiment in all cases: log2 ratio of Biotin-Ahx-Ub-VS probe labelling (fragment/DMSO); higher = less target engagement (more negative = stronger competition), active = hit call of the paper (q ≤ 0.05, log2 ratio ≤ -1)
Settings in all cases: compound concentration: 200 uM; treatment time: 3 h
USP34 = USP34 (UniProt Q70CQ2)
Outline: (§1)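 The table lists average log2 ratios of fragment over vehicle, from an unpaired t-test on global-median-normalised Spectronaut label-free quantities. Proteins with ≥2 unique peptides were used. Samples were HEK293T lysate (495 µg) treated in triplicate with fragment at 200 µM or vehicle for 3 h, then with Biotin-Ahx-Ub-VS (0.5 µM final) for 1 h, with labelled DUBs NeutrAvidin-enriched and run by diaPASEF LC-MS/MS.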

USP36 = target: T1, USP36 (UniProt Q9P275)
T1 sequence (whole entry): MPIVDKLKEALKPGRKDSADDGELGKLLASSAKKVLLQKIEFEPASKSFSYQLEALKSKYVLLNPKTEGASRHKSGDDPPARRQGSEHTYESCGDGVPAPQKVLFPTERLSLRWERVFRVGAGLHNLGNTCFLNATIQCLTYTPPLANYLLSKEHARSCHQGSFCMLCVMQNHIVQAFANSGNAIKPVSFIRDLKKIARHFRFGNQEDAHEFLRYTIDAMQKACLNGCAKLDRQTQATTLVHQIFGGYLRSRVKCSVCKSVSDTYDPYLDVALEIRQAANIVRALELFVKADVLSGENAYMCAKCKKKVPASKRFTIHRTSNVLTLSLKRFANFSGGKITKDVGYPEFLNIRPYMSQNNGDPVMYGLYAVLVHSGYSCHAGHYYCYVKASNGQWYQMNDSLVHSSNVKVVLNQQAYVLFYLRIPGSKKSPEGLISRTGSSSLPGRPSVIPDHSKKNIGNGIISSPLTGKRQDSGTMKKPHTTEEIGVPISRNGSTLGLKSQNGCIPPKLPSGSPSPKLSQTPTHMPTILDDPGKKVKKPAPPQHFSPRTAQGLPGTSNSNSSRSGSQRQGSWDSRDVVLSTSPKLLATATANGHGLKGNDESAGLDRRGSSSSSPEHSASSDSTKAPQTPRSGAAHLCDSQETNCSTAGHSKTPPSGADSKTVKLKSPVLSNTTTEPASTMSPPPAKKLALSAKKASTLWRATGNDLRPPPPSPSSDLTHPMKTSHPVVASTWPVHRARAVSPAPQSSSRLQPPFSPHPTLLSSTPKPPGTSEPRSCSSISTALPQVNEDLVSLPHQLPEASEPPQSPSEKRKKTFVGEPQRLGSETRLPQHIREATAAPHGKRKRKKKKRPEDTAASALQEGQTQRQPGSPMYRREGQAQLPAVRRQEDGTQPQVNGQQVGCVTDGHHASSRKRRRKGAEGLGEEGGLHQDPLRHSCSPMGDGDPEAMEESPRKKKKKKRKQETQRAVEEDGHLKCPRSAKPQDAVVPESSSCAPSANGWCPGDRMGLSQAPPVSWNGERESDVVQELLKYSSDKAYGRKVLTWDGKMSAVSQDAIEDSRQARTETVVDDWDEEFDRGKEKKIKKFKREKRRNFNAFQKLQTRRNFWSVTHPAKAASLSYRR
Outline: as §1

USP38 = target: T2, USP38 (UniProt Q8NB14)
T2 sequence (whole entry): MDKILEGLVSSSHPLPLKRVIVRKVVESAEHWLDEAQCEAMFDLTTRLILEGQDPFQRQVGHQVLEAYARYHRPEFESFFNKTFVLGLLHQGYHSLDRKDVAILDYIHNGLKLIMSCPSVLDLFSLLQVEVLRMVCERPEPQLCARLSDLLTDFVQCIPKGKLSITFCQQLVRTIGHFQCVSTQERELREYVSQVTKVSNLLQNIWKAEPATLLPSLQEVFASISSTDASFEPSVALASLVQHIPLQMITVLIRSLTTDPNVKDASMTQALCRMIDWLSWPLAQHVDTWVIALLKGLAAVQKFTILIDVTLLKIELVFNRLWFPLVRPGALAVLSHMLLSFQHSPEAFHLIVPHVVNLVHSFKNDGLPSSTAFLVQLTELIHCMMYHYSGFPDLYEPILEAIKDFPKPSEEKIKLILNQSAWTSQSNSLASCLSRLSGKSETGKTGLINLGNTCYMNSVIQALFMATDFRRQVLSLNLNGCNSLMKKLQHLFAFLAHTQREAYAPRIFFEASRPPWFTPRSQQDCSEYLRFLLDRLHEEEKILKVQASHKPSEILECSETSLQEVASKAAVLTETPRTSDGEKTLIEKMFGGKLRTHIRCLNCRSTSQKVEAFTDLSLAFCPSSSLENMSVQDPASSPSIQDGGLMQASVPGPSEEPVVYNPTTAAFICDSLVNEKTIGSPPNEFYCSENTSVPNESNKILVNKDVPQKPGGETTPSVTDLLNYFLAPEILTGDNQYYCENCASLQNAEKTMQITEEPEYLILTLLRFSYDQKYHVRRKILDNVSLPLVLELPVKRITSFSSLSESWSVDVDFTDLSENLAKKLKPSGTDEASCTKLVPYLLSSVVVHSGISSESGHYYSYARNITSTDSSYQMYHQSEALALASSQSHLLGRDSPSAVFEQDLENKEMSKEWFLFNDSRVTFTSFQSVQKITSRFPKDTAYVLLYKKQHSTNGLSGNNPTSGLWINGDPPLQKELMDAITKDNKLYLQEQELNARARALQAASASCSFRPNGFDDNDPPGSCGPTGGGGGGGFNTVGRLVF
Outline: as §1

USP39 = target: T3, USP39 (UniProt Q53GS9)
T3 sequence (whole entry): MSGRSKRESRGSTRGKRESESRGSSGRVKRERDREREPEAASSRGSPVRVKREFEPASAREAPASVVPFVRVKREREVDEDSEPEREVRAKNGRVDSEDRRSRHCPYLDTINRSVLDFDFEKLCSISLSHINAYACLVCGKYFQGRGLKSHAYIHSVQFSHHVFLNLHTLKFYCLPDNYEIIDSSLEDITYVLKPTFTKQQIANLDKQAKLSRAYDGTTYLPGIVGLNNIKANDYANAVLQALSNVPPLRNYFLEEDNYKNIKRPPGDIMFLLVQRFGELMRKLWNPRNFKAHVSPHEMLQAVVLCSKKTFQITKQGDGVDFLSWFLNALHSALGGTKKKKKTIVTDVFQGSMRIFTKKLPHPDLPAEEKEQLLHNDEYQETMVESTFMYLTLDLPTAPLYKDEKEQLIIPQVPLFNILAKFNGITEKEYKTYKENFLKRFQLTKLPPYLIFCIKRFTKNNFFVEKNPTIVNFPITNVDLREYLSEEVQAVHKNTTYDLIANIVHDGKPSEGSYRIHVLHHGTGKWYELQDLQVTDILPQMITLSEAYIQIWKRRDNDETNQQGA
Outline: as §1

USP4 = target: T4, USP4 (UniProt Q13107)
T4 sequence (whole entry): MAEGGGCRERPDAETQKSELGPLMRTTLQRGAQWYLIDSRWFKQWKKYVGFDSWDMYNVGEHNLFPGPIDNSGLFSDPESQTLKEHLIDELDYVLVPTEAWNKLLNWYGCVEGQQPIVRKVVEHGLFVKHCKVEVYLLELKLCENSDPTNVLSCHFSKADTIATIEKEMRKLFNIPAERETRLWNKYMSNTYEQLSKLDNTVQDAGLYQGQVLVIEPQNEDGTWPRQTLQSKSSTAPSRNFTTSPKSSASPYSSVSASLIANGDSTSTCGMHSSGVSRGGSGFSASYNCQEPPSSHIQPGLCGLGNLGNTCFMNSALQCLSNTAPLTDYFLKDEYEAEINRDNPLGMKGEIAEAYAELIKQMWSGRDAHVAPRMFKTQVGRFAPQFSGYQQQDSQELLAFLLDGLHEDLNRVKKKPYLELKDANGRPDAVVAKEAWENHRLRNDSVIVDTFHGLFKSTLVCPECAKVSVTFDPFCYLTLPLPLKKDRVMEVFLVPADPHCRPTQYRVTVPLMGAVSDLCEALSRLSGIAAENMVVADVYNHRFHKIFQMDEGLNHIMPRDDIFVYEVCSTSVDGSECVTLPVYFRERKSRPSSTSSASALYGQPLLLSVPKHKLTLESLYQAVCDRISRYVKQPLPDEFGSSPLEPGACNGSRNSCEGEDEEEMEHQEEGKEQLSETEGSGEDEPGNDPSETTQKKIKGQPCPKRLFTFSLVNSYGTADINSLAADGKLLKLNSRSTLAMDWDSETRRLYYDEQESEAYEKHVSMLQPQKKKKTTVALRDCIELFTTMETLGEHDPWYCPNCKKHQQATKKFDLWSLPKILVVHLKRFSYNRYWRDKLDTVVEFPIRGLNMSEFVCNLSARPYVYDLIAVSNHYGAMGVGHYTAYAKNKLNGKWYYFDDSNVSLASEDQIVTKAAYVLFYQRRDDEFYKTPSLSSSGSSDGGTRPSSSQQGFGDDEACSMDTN
Outline: as §1

Measured: log2 ratio of Biotin-Ahx-Ub-VS probe labelling

Sequence of USP34 (Q70CQ2 whole entry, the tested form may be a part): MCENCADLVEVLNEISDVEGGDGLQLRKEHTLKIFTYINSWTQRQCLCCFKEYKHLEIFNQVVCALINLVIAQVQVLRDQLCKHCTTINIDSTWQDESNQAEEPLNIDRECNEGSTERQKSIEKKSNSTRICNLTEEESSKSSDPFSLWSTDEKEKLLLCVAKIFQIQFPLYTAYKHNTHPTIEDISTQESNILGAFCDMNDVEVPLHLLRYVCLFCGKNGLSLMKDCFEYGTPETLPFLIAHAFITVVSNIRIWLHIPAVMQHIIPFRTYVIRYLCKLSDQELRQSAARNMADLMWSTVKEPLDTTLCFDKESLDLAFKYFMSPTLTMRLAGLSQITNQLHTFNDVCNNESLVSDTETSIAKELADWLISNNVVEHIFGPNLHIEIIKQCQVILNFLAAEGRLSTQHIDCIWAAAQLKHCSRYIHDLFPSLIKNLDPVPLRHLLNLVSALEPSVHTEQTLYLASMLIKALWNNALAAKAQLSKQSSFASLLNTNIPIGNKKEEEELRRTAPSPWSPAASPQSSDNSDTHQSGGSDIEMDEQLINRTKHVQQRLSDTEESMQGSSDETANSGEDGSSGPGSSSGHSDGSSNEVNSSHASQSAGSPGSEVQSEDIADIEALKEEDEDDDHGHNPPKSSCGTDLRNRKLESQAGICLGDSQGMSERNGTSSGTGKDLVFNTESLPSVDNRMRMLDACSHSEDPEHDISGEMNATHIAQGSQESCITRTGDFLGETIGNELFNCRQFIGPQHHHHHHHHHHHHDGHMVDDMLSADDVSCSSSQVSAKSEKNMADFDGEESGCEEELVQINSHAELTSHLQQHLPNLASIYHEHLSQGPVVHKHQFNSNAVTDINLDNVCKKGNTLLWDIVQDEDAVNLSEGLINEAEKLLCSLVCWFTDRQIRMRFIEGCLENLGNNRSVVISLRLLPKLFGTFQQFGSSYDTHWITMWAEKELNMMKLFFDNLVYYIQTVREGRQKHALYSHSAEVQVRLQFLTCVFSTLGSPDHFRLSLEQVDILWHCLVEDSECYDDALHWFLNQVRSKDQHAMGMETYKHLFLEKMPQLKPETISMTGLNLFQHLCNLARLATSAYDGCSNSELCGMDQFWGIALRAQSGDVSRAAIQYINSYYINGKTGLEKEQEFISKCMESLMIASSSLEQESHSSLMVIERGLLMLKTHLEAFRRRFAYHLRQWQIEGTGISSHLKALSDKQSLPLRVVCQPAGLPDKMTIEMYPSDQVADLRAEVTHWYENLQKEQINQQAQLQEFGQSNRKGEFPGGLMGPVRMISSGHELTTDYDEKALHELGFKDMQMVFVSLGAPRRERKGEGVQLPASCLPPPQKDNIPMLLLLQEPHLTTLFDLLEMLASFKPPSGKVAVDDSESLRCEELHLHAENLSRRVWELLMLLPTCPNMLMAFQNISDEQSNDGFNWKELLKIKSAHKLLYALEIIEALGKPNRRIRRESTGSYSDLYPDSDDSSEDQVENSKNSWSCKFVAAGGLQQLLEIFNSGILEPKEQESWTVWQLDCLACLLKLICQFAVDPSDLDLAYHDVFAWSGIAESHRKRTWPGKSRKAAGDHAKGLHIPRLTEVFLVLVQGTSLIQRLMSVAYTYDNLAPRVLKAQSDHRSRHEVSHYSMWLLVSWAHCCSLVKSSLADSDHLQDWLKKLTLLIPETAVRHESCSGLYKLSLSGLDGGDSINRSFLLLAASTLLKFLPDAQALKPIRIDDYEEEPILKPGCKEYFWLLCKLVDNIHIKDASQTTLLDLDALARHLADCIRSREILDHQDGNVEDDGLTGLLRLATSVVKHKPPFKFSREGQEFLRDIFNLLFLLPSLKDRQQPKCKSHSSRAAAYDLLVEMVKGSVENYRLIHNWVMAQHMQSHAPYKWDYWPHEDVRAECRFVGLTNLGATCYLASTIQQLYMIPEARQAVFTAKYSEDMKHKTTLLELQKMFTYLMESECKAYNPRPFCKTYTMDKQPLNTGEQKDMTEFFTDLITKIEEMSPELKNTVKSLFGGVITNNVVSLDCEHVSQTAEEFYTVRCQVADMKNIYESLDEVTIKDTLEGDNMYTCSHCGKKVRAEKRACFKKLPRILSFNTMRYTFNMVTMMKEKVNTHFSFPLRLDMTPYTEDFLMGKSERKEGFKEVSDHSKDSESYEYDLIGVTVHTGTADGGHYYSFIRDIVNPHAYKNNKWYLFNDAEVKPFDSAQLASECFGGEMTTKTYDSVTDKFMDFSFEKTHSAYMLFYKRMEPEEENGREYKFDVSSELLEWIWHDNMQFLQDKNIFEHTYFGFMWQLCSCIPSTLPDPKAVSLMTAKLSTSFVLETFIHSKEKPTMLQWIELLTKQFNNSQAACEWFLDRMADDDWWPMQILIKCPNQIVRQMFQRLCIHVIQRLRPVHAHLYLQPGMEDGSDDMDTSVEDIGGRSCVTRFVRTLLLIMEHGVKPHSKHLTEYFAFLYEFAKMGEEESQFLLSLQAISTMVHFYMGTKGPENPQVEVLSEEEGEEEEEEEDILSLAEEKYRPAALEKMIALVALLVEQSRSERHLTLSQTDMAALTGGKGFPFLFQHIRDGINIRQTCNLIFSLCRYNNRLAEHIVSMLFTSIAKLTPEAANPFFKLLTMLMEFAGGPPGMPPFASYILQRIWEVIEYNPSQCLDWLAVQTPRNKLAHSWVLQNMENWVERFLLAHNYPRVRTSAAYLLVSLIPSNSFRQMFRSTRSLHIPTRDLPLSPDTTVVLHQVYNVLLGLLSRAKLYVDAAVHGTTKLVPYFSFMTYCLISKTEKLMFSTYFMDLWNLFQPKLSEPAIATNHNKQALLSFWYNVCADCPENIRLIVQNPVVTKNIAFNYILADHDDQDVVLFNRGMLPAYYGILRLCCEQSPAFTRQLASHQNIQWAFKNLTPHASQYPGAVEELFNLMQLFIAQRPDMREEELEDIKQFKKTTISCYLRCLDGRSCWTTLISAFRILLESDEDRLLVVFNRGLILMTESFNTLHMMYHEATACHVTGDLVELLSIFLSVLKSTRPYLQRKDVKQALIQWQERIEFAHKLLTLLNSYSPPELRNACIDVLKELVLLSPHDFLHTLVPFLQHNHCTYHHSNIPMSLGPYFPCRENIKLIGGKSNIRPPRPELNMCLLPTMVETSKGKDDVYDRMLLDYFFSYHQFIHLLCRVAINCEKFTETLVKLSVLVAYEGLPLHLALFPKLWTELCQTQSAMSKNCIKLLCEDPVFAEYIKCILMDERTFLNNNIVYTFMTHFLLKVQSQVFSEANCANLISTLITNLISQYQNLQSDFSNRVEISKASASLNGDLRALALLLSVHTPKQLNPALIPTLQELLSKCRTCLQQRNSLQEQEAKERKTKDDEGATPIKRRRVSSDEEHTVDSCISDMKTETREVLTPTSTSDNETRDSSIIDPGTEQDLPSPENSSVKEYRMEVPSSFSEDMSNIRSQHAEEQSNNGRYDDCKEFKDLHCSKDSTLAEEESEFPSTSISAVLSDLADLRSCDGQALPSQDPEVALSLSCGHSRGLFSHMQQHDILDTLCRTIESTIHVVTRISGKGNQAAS

O=C(CCl)N(Cc1ccsc1)C1CC1
inactive: USP34 -0.211 | USP36 0.266 | USP38 0.00214 | USP39 -0.0741 | USP4 -0.116
